# From ChEMBL document CHEMBL4513216, “Probing the Open Global Health Chemical Diversity Library for Multistage-Active Starting Points for Next-Generation Antimalarials” (ACS Infect Dis, 2020)
# Screen size: about 69,000 compounds; about 8,600 (12%) showed an effect of 50% or more. Shown is part of a subset that was picked to be rich in strong results.
# System: Plasmodium berghei
# Test: Screen against P. berghei liver stage (PbLuc), transformed with Luciferase, at 10uM
# Format: functional, HepG2
# Details: tested at 10 uM
row,SMILES,INHIBITION [%]
1,Cc1ccc(NCC2(O)CCNCC2)cc1C,23.1
2,Cc1ccc(-n2cc(C(=O)N3CCCC(n4cccn4)C3)nn2)cc1 (stereo unspecified),-2.19
3,O=C(c1ccc(Cl)cc1)N1CCn2c(nn(-c3cccc(Cl)c3)c2=O)C1,54
4,CC(=O)c1cc2ncc(C(=O)NC3CCCC3)cc2[nH]1,8.52
5,COCc1cccc(CNC(=O)c2c(C)noc2C(C)C)c1,42.9
6,CC(=O)N1CCCC(C(=O)N2CCN(Cc3cc(C)on3)CC2)C1 (stereo unspecified),71.2
7,CN(Cc1ccccn1)C(=O)[C@H]1CO[C@H]2CCN(CC3CC3)C[C@H]2C1,11.3
8,CC(C)C(=O)N1CCN(Cc2csc(-c3ncccn3)n2)CC1,41.8
9,CCOC(=O)[C@@H]1[C@@H](c2ccccc2)CN2CCN(C(=O)N(C)C)C[C@H]12,32.1
10,O=C(COc1ccc(-n2cccn2)nn1)NC1CCCCC1,-10.6
11,O=C(c1ccno1)N1CCOC[C@H](Oc2ccccc2)C1,25.3
12,O=C(c1ccc2c(c1)CCC2)N1CC[C@H](O)[C@]2(CCCO2)C1,32.3
13,CSCCc1c(-c2ccccc2)ncn1CCNc1cccnc1,63.6
14,COc1ccc(F)cc1CN1CCCC(c2cc(C(N)=O)[nH]n2)C1 (stereo unspecified),-2.42
15,Cc1cc(CNc2cccc(Cl)c2C)no1,16.165
16,O=C(Nc1ccccc1)N1CCn2c(nnc2C2CCCN2)C1 (stereo unspecified),46.6
17,CCCC1(C(=O)O)CCCN(C(=O)c2cc(Cl)ccc2F)C1 (stereo unspecified),36.5
18,O=C(NCc1cnc2n1CCN(Cc1cccs1)C2)c1ccno1,12.2
19,CNC(=O)C1CCN(Cc2nc(-c3ccc(SC)cc3)oc2C)C1 (stereo unspecified),-2.5
20,CNC(=O)c1sccc1S(=O)(=O)NC,46.6
21,CC(c1nc(C2CC2)no1)N1CCc2c(ncn2C2CC2)C1 (stereo unspecified),17
22,Cc1nnc(NC(=O)CN2CCc3nn(C)c(=O)cc3C2)s1,62.9

row,SMILES,INHIBITION [%]
1,COC(=O)NCc1cc2n(n1)CCCN(C(C)=O)C2,9.3
2,CCCN1CCC(c2nc3ccc(-c4ccncc4)cn3n2)CC1,16.8
3,Cn1ccnc1CN1CCCC1CCc1ccccc1 (stereo unspecified),-67.9
4,O=C(NCc1cccc(-n2cncn2)c1)NCC(C1CC1)C1CC1,50.2
5,CC(=O)N1[C@H](Cn2cncn2)C[C@@H]2CN(Cc3cccnc3)CC[C@@H]21,35.4
6,c1c(CN2CCCCC2)nc2n1CCNC2,-46.4
7,CN(CC(=O)N1CCN(c2ccccn2)CC1)c1ccc(Cl)cn1,-36.6
8,Cc1ncc(-c2ccnc(NC3CC3)n2)c(-c2cccnc2)n1,2.6
9,CCn1cnnc1CNS(=O)(=O)N1CCCC1c1ccco1 (stereo unspecified),-120
10,COc1cccc2c1OCC(CNc1cc(N)nc(SC)n1)C2 (stereo unspecified),1.94
11,CC(Cn1ccnc1)NC(=O)N(C)Cc1ccsc1 (stereo unspecified),57.4
12,Cc1ccc(N2CCCN(C(=O)CC3CCCO3)CC2)nn1 (stereo unspecified),35.3
13,CC(C)(C(=O)NCC(=O)NC1CC1)c1ccccc1F,19.4
14,Cn1ccc2ccc(C(=O)N3CC[C@@]4(O)CCCC[C@H]4C3)cc21,18.3
15,O=C(O)c1cnc(OCC2CC2)c(Br)c1,-4.56
16,COCCNC(=O)Cn1c(-c2cccc(F)c2)nc(C)c(CCO)c1=O,7.22
17,CNC(=O)Cc1ccccc1NC(=O)N[C@H]1c2ccccc2C[C@H]1O,54.5
18,O=C(NCc1ccncc1)c1ccc(Cl)cc1F,-3.95
19,CC(C(N)=O)N(C)Cc1ccccc1C(F)(F)F (stereo unspecified),56.8
20,Cc1cnn(CC2CCCCN2C(=O)c2csc(C)n2)c1 (stereo unspecified),23.5
21,Cc1cnn(CC(C)NCc2ccc(OCc3cscn3)cc2)c1 (stereo unspecified),-11.4
22,Cc1cc(C)c(CNC(=O)N2CCCC2c2cc(C)on2)c(=O)[nH]1 (stereo unspecified),81.3

row,SMILES,INHIBITION [%]
1,Cc1cc(NC(C)c2nncn2C2CCCC2)n2nc(C)cc2n1 (stereo unspecified),35.8
2,O[C@@H]1C[C@H]2CN(CC3CCCCC3)[C@H](Cc3ccccc3)CN2C1,16.2
3,Cc1cc(C)n(C2CCCN(C(=O)c3ccc(N(C)C)nn3)C2)n1 (stereo unspecified),13.2
4,COCCN1CCC2(CC1)CC(c1cccnc1)C(=O)N2C (stereo unspecified),26.5
5,CCCS(=O)(=O)N1C[C@@H](c2ccccc2)[C@@]2(CCNC2=O)C1,53.9
6,O=C(O)C1(Cc2ccccc2Cl)CCN(c2ncnc3[nH]ccc23)CC1,43.3
7,NCCC(=O)N1CCC2(CC1)CN(C(=O)Cc1cccc(Cl)c1)CCO2,-4.76
8,CN(CC(N)=O)Cc1ccc(F)cc1Cl,-59.5
9,Cc1nn2cccnc2c1C(=O)N1CCCC(n2ccnc2C)C1 (stereo unspecified),2.3
10,CC(C)N1[C@H](Cn2cccn2)C[C@@H]2CN(Cc3ccoc3)CC[C@@H]21,57.9
11,Cc1ccc(CN(CCCn2ccnc2)Cc2cc(F)ccc2F)s1,88.1
12,O=C(c1ccsc1)N1C[C@H]2CN(Cc3cccnc3)C(=O)[C@H]2C1,4.61
13,CCc1ccc(CN2Cc3nccn3CC(Cn3cncn3)C2)o1 (stereo unspecified),-14.3
14,O=C(NCC1(COc2cnccn2)C[C@@H](O)[C@@H](O)C1)C1CCCC1 (stereo partly specified),-15.7
15,Cc1cc(N(C)C)nc(C2COCCN2Cc2csc(C)n2)n1 (stereo unspecified),39.3
16,O=C(O)c1ccccc1-n1cc(CN2CCC(c3cc[nH]n3)C2)cn1 (stereo unspecified),22.17
17,CCN(Cc1ccc2c(c1)OCCO2)C(=O)Cn1cccnc1=O,37.9
18,Cc1nc(C(C)C)sc1C(C)N(C)C(=O)c1ccc(=O)n(C)c1 (stereo unspecified),16.1
19,Cc1noc(C)c1CN1CCN(C(=O)C(C(C)C)n2cncn2)CC1 (stereo unspecified),7.44
20,CCn1cc(NC(=O)C2CCC(=O)N2Cc2ccc(C)o2)cn1 (stereo unspecified),16.1
21,COc1cccc(-c2noc(C3CCN(Cc4ccncc4)C3)n2)c1 (stereo unspecified),78.2
22,CCNc1ccnc(NCC2(N(C)C)CCOCC2)n1,39
